# Data published in PubChem BioAssay (NCATS).
# A number with no mark means an inactive call. Records with an inconclusive call do not appear. Active and inactive are the calls of the source.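 How the source made its calls, unless noted: active means compounds whose dose series gives a full or clear partial fitted curve of increased nuclear translocation; inconclusive means weak partial curve or effect only at the top dose; inactive means no dose-dependent translocation response.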
# Assays:
# [1] = Stat Signaling Pathway (AID 446; active means well fitted curve in either direction with a large enough effect, not every such curve was filed as active;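 further: ME-180 cervical cancer cells given 40 pM IL-6 alongside compound; SIE-controlled beta-lactamase reporter measured as 460/530 nm FRET emission ratio; on the % scale 0 is the no-effect control and ±100 the full control effect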); conditions: ME-180 SIE beta-lactamase reporter, IL-6 stimulated, 5 h; at 17.2 µM (top of the series) unless noted
# Procedure, shortened: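 ME-180 cells carrying a SIE-driven beta-lactamase reporter are stimulated with 40 pM IL-6 for 5 h at 37C in the presence of compound. The 460/530 nm FRET substrate ratio is read after 2.5 h at RT. Data are normalised to 300 pM IL-6 and to 125 nM JAK inhibitor controls.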
# [2] = target: Glucocorticoid receptor (Homo sapiens) (UniProt P04150); assay: GR-GFP Redistribution (AID 450); further: potency means the concentration at half of the fitted maximal effect
# Sequence of Glucocorticoid receptor (Homo sapiens) (P04150 whole entry, looked up): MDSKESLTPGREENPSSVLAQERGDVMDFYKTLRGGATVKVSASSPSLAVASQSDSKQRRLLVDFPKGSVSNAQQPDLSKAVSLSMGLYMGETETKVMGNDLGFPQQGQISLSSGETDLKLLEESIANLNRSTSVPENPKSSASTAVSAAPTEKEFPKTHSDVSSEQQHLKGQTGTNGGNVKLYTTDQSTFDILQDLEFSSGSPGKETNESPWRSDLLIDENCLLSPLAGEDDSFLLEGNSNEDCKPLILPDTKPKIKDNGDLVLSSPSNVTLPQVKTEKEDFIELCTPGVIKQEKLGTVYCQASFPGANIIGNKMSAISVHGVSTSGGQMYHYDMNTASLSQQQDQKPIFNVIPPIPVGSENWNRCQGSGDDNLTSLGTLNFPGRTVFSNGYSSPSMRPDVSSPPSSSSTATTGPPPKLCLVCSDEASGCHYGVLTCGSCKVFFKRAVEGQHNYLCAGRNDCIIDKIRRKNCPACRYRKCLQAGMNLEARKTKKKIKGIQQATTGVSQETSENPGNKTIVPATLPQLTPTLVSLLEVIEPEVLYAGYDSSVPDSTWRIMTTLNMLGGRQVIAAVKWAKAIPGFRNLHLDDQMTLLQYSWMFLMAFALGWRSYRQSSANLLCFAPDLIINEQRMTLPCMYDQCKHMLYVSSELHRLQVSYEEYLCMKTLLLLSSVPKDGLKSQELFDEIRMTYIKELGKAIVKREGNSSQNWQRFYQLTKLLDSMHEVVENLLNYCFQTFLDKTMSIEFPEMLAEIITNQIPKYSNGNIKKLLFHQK
SMILES,"activity, negative = inhibition [1]",Potency [2] [µM]
CCN1CCc2c(C#N)c(N3CCCCC3)nc(NCc3ccccc3)c2C1,5.55%,> 20.6
COc1ccccc1Nc1ncc(-c2cccs2)s1,-4.45%,> 20.6
COC(=O)c1ccc(Cn2cnc3c(sc4nc(N5CCOCC5)c5c(c43)CCCC5)c2=O)o1,-11.4%,> 20.6
Cn1c(NCC(O)c2ccccc2)nc2c1c(=O)n(Cc1ccc(Cl)cc1)c(=O)n2C (centres undefined),-24.9%,> 20.6
CCN(CC)c1ccc2c(C)c(-c3ccc(N)cc3)c(=O)oc2c1,14.8%,> 20.6
COC(=O)c1cccc(Nc2cc(C)nc(-c3ccccc3O)n2)c1,-15.1%,> 20.6
CSc1nc2[nH]c3c(c2c2ncnn12)CCCC3,-26.5%,> 20.6
CCCc1nn(C)c2c1C(c1cccnc1)C(C#N)=C(N)O2 (centres undefined),4.95%,> 20.6
CCC(=O)Oc1ccc(/C(CC)=C(\CC)c2ccc(OC(=O)CC)cc2)cc1,-21.2%,> 20.6
Cc1cccc(C)c1OCC(=O)Nc1cccc(-c2nnc(-c3ccccc3)o2)c1,-9.86%,> 20.6
CC(NC(=O)CSc1nc2c(cc1C#N)CN(C)CC2)c1ccccc1 (centres undefined),-4.3%,> 20.6
CCOC(=O)c1[nH]c2cc3c(cc2c1NC(=O)CN1CCCCC1C)OCO3 (centres undefined),-10.3%,> 20.6
COc1ccc(C2C=C(c3ccc(C)cc3)Nc3ncnn32)cc1 (centres undefined),-14.5%,> 20.6
Cc1ccc2nc(C(F)(F)F)c(C#N)c(N)c2c1,-100% (active),> 20.6
COc1cccc(-c2nc(N3CCN(Cc4ccccc4)CC3)c3ccccc3n2)c1O,9.62%,> 20.6
Fc1ccccc1-c1nc(N2CCCCC2)c2ccccc2n1,-21.5%,> 20.6
COC(=O)c1[nH]c2cc(OC)ccc2c1NC(=O)CN1CCN(c2cccc(C)c2)C(C)C1 (centres undefined),-21.4%,> 20.6
CCCCc1ccc(NC(=O)CSC2=C(C#N)C(c3ccco3)C3=C(CCCC3=O)N2)cc1 (centres undefined),-23.6%,> 20.6
COc1ccccc1N1C(=O)C2ON(c3ccccc3)C(c3ccc(N(C)C)cc3)C2C1=O (centres undefined),-10.2%,> 20.6
COc1ccc(C(=O)C(CN2CCCC2)c2ccccc2)cc1 (centres undefined),-8.3%,> 20.6
N=c1c2c(-c3ccccc3)c(-c3ccccc3)n(Cc3ccccc3)c2ncn1CCCn1ccnc1,9.95%,> 20.6
C=CCc1cccc(CNc2nc3ccccc3n2C(C)C)c1O,-22.2%,> 20.6
Cc1nc(SCC(=O)c2ccccc2)c(C#N)c(-c2ccco2)c1C(=O)NCc1ccco1,-21.3%,> 20.6

SMILES,"activity, negative = inhibition [1]",Potency [2] [µM]
CCOC(=O)CC(=O)CSc1nc(N)c(C#N)c(-c2ccc(Cl)cc2)c1C#N,-16.4%,> 20.6
CCCOc1ccc(Cl)cc1CN1CCOCC1,8.53%,> 20.6
N#CCSc1nc2c(c(=O)n1Cc1ccco1)C1(CCCC1)Cc1ccccc1-2,-1.5%,> 20.6
Fc1ccc2[nH]c3c(N4CCN(c5ccccc5)CC4)ncnc3c2c1,-93.2% (active),> 20.6
CCCSc1nnc(NC(=O)Nc2ccccc2)s1,-19.6%,> 20.6
CCOc1ccc(/C(O)=C2/C(=O)C(=O)N(c3cc(C)on3)C2c2ccc(C(=O)OC)cc2)cc1 (centres undefined),-18.4%,> 20.6
N#Cc1ccc(-c2ccc(OCC(O)Cn3nnc4ccccc43)cc2)cc1 (centres undefined),-29.1%,> 20.6
Cc1cc(NCCNC2=CC(=O)CCC2)nc2ccccc12,4.57%,> 20.6
N#CC1=C(N)NC(SCc2ccc(F)cc2)=C(C#N)C12CCCCC2,-24.1%,> 20.6
Cc1cc(N2C(=O)C(=O)/C(=C(/O)c3ccc(F)cc3)C2c2ccc(F)cc2)no1 (centres undefined),-24.4%,> 20.6
COc1cccc(-c2nc(N3CCCCC3C)c3ccccc3n2)c1O (centres undefined),-21.7%,> 20.6
COc1cccc(-c2nnc3sc(-c4cccs4)nn23)c1,,> 20.6
N#Cc1ccc(-c2ccco2)nc1SCC(=O)c1ccc(Cl)cc1,-9.2%,> 20.6
COc1ccc(CCn2c(C)cc3c(c2=O)C(c2ccc4c(c2)OCO4)C(C#N)=C(N)O3)cc1OC (centres undefined),-21.6%,> 20.6
N#CC1=C(SCC(=O)c2ccccc2)NC2=C(C(=O)CCC2)C1c1ccco1 (centres undefined),-23.9%,> 20.6
Cc1ccccc1-n1c(=O)/c(=C\c2ccco2)s/c1=C(/C#N)C(=O)Nc1ccccc1,-25.9%,> 20.6
CCOC(=O)N1CCN(c2ncnc3c2[nH]c2ccc(OC)cc23)CC1,-22.9%,> 20.6
CC1(C)Cc2c(c(N3CCOCC3)nc3sc4c(NCc5ccco5)nnnc4c23)CS1,-26.9%,> 20.6
O=C(CCN1CCCC1Cc1ccccc1)c1ccc2c(c1)OCCO2 (centres undefined),14.7%,> 20.6
CCOC(=O)c1c(C)n(C)c2ccc(O)c(CN3CCCCC3)c12,18.3%,> 20.6
COc1cccc(-c2nnc3sc(C4CCCCC4)nn23)c1,-91.1% (active),> 20.6
CN(C)c1nc(OCCNC(=O)Nc2ccccc2)nc(N(C)C)n1,-7.19%,> 20.6
